Legend:
Conditions in all cases: concentration: 1 μM, replicates: in singlicate; n = 1
MYLK4 = system: MYLK4
MYLK = system: MYLK
MYO3A = system: MYO3A
MYO3B = system: MYO3B
NDR1 = system: T1, NDR1
T1 construct: gene STK38

NDR2 = system: NDR2
NEK10 = system: NEK10
NEK11 = system: NEK11
NEK1 = system: NEK1
NEK2 = system: NEK2
NEK3 = system: NEK3
NEK4 = system: NEK4
NEK5 = system: NEK5
NEK6 = system: NEK6
NEK7 = system: NEK7
NEK9 = system: NEK9
NIK = system: T2, NIK
T2 construct: gene MAP3K14

NIM1 = system: T3, NIM1
T3 construct: gene MGC42105

NLK = system: NLK
OSR1 = system: T4, OSR1
T4 construct: gene OXSR1
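Note: KINOMEscan kinase panel screen.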

| Structure (SMILES) | %Inh (MYLK4) [%] | %Inh (MYLK) [%] | %Inh (MYO3A) [%] | %Inh (MYO3B) [%] | %Inh (NDR1) [%] | %Inh (NDR2) [%] | %Inh (NEK10) [%] | %Inh (NEK11) [%] | %Inh (NEK1) [%] | %Inh (NEK2) [%] | %Inh (NEK3) [%] | %Inh (NEK4) [%] | %Inh (NEK5) [%] | %Inh (NEK6) [%] | %Inh (NEK7) [%] | %Inh (NEK9) [%] | %Inh (NIK) [%] | %Inh (NIM1) [%] | %Inh (NLK) [%] | %Inh (OSR1) [%] |
| --- | --- | --- | --- | --- | --- | --- | --- | --- | --- | --- | --- | --- | --- | --- | --- | --- | --- | --- | --- | --- |
| Clc1cc(Nc2ncnc3cc[nH]c23)ccc1OCc1ccccn1 | 9 | 17 | 24 | 20 | 14 | 0 | 0 | 0 | 5 | 0 | 22 | 6 | 0 | 16 | 0 | 7 | 0 | 35 | 0 | 2 |
| Cc1ccc(O)cc1Nc1cc(C(F)(F)F)nc2ccc(-c3ccncc3)cc12 [GW630823] | 0 | 6 | 6 | 0 | 0 | 6 | 0 | 0 | 0 | 2 | 0 | 0 | 6 | 8 | 58 | 42 | 0 | 0 | 10 | 0 |
| O=C(NCCCN1CCCC1=O)c1cnc(NCc2cc(Cl)ccc2Cl)nc1NC1CCNCC1 | 3 | 11 | 0 | 0 | 0 | 0 | 0 | 0 | 0 | 7 | 37 | 0 | 0 | 0 | 0 | 0 | 0 | 0 | 2 | 0 |
| Cc1cc(N2CCC(NS(=O)(=O)c3ccc(F)cc3)CC2)nc(Nc2cccc(C#N)c2)n1.O=C(O)C(F)(F)F [GSK1653537] | 0 | 0 | 0 | 0 | 0 | 0 | 1 | 0 | 55 | 0 | 0 | 0 | 0 | 0 | 0 | 0 | 0 | 18 | 35 | 6 |
| Cl.c1ccc(Cn2ccc3cc(Nc4ncnc5ccccc45)ccc32)cc1 [GW275568] | 26 | 21 | 16 | 0 | 32 | 1 | 29 | 0 | 0 | 14 | 12 | 5 | 28 | 0 | 9 | 24 | 0 | 10 | 20 | 1 |
| O=C(c1ccc(-c2cc(-c3c[nH]nc3-c3ccccn3)ccn2)cc1)N1CCCC1 [GW792479] | 4 | 31 | 9 | 16 | 21 | 3 | 18 | 0 | 0 | 3 | 35 | 0 | 0 | 28 | 0 | 0 | 0 | 4 | 0 | 0 |
| Cc1ccc(NC(=O)c2cccc(C#N)c2)cc1-c1ccc(C(=O)Nc2ccncc2)cc1 [GSK1398463] | 7 | 14 | 0 | 0 | 0 | 0 | 1 | 0 | 27 | 28 | 25 | 18 | 11 | 0 | 0 | 4 | 0 | 8 | 1 | 31 |
| CCc1nc(-c2cccc(C)c2)c(-c2ccnc(NC(=O)c3ccccc3)c2)s1 | 0 | 18 | 65 | 0 | 0 | 22 | 6 | 0 | 0 | 0 | 27 | 0 | 2 | 28 | 16 | 13 | 22 | 11 | 23 | 10 |
| CCc1nc(-c2cccc(N(C)S(=O)(=O)c3ccccc3)c2)c(-c2ccnc(Nc3ccc(N4CCN(C(C)=O)CC4)nc3)n2)s1 [GSK1645895] | 7 | 15 | 23 | 0 | 15 | 0 | 0 | 0 | 14 | 9 | 9 | 19 | 0 | 0 | 0 | 14 | 0 | 0 | 8 | 3 |
| Nc1nccc2scc(-c3ccc4c(c3)CCN4C(=O)Cc3cc(F)ccc3F)c12 [GSK2587663] | 0 | 24 | 0 | 0 | 0 | 0 | 12 | 9 | 0 | 7 | 0 | 9 | 6 | 0 | 0 | 4 | 0 | 18 | 2 | 5 |
| CCC(CC)(CC)n1cnc2c(N)ncnc21 [SKF-97620] | 0 | 0 | 0 | 35 | 42 | 16 | 65 | 0 | 0 | 0 | 23 | 0 | 0 | 0 | 0 | 0 | 0 | 28 | 17 | 19 |
| OCCOCCn1ccc2ncnc(Nc3ccc(Oc4cccc(Cl)c4)c(Cl)c3)c21 | 0 | 0 | 0 | 0 | 30 | 0 | 0 | 0 | 0 | 0 | 10 | 0 | 0 | 0 | 0 | 0 | 0 | 0 | 0 | 0 |
| Fc1cccc(COc2ccc(Nc3ncnc4sc(-c5ccc[nH]5)cc34)cc2Cl)c1 [GW707818] | 13 | 13 | 17 | 0 | 23 | 17 | 4 | 24 | 0 | 15 | 1 | 0 | 31 | 0 | 0 | 17 | 0 | 14 | 23 | 0 |
| Oc1ccc2ncnc(Nc3ccc(OCc4ccccc4)cc3)c2c1 [GI262866] | 3 | 0 | 0 | 0 | 0 | 0 | 0 | 0 | 0 | 0 | 0 | 0 | 7 | 0 | 1 | 10 | 8 | 7 | 7 | 0 |
| Nc1nc(-c2cccnc2)c(-c2ccnc3ccccc23)s1 [GW684083] | 83 | 15 | 0 | 0 | 0 | 11 | 77 | 27 | 0 | 13 | 2 | 20 | 0 | 0 | 0 | 4 | 29 | 66 | 9 | 11 |

From article PMC5540273 (PLoS ONE, 2017)
